Data as given in PubChem BioAssay AID1159580 (chemical genetic matrix, 2015).
Several values for one entry are separate records, joined by “and”; a condition that tells them apart may be missing. Equal entries are not always repeated. Hit rate of the full screen: of about 5,500 compounds, about 2,000 (36%) were called active. Not shown: some 18% with an inconclusive outcome. No stated cut-off is given here; in the data, active means normalized growth mostly below about 0.91 (no sharp cut-off); inconclusive means no clear call, values can overlap the other calls; inactive means mostly above about 0.92. The list shows a part of the results.

Assay: chemical genetic growth profiling, strain panel (AID 1159580);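 further: tested at 20 µM; growth read once vehicle control cultures reached saturation at 30 °C; 1 = growth at the plate median or of vehicle wells; lower values mean less growth of the strain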
Conditions: growth OD

Measured: normalized growth

CC(C)NCC(O)COc1cccc2[nH]ccc12 (stereo not given)
inactive: S. cerevisiae deletion strains, locus YJR075W, strain HOC1, active compounds read low 1.01 | S. cerevisiae deletion strains, locus YKL009W, strain mrt4, active compounds read low 0.966 | S. cerevisiae deletion strains, locus YKL068W, active compounds read low 0.984 | S. cerevisiae deletion strains, locus YKL085W, strain MDH1 (second series), active compounds read low 0.968 | S. cerevisiae deletion strains, locus YKL085W, strain MDH1, active compounds read low 0.968 | S. cerevisiae deletion strains, locus YKL160W, strain elf1, active compounds read low 1 | S. cerevisiae deletion strains, locus YKL190W, strain CNB1, active compounds read low 0.993 | S. cerevisiae deletion strains, locus YKR001C, strain vps1, active compounds read low 0.988 | S. cerevisiae deletion strains, locus YKR026C, strain gcn3, active compounds read low 0.966 | S. cerevisiae deletion strains, locus YKR091W, strain srl3, active compounds read low 0.992 | S. cerevisiae deletion strains, locus YLL026W, active compounds read low 0.983 | S. cerevisiae deletion strains, locus YLL041C, strain sdh2, active compounds read low 0.983 | S. cerevisiae deletion strains, locus YLR027C, strain aat2, active compounds read low 0.985 | S. cerevisiae deletion strains, locus YLR039C, strain RIC1, active compounds read low 0.962 | S. cerevisiae deletion strains, locus YLR058C, strain SHM2, active compounds read low 0.996 | S. cerevisiae deletion strains, locus YLR102C, strain apc9, active compounds read low 0.988 | S. cerevisiae deletion strains, locus YLR113W, strain HOG1, active compounds read low 0.987 | S. cerevisiae deletion strains, locus YLR221C, strain rsa3, active compounds read low 0.994 | S. cerevisiae deletion strains, locus YLR258W, strain gsy2, active compounds read low 0.981 | S. cerevisiae deletion strains, locus YLR262C, strain YPT6 (second series), active compounds read low 0.994 | S. cerevisiae deletion strains, locus YLR262C, strain YPT6, active compounds read low 0.966 | S. cerevisiae deletion strains, locus YLR268W, strain sec22, active compounds read low 0.953 | S. cerevisiae deletion strains, locus YLR320W, strain mms22, active compounds read low 0.977 | S. cerevisiae deletion strains, locus YLR330W, strain CHS5, active compounds read low 0.978 | S. cerevisiae deletion strains, locus YLR342W, strain FKS1 (second series), active compounds read low 0.994 | S. cerevisiae deletion strains, locus YLR342W, strain FKS1, active compounds read low 0.996 | S. cerevisiae deletion strains, locus YLR357W, strain rsc2, active compounds read low 0.952 | S. cerevisiae deletion strains, locus YLR370C, strain arc18, active compounds read low 0.974 | S. cerevisiae deletion strains, locus YLR371W, strain rom2, active compounds read low 0.97 | S. cerevisiae deletion strains, locus YLR384C, strain iki3, active compounds read low 0.992 | S. cerevisiae deletion strains, locus YLR418C, strain cdc73, active compounds read low 1 | S. cerevisiae deletion strains, locus YML016C, strain PPZ1, active compounds read low 0.995 | S. cerevisiae deletion strains, locus YML032C, strain rad52, active compounds read low 0.984 | S. cerevisiae deletion strains, locus YML120C, strain ndi1, active compounds read low 0.976 | S. cerevisiae deletion strains, locus YML124C, strain tub3, active compounds read low 0.989 | S. cerevisiae deletion strains, locus YMR058W, strain fet3, active compounds read low 0.977 | S. cerevisiae deletion strains, locus YMR078C, strain ctf18, active compounds read low 0.981 | S. cerevisiae deletion strains, locus YMR125W, strain sto1, active compounds read low 0.953 | S. cerevisiae deletion strains, locus YMR129W, active compounds read low 0.974 | S. cerevisiae deletion strains, locus YMR205C, strain PFK2, active compounds read low 0.968 | S. cerevisiae deletion strains, locus YMR223W, strain ubp8, active compounds read low 1.03 | S. cerevisiae deletion strains, locus YMR231W, strain pep5, active compounds read low 0.984 | S. cerevisiae deletion strains, locus YMR263W, strain SAP30, active compounds read low 0.985 and 1 and 0.998 | S. cerevisiae deletion strains, locus YMR307W, strain GAS1, active compounds read low 1 and 0.998 | S. cerevisiae deletion strains, locus YNL067W, strain RPL9B, active compounds read low 0.992 | S. cerevisiae deletion strains, locus YNL071W, strain lat1, active compounds read low 0.982 | S. cerevisiae deletion strains, locus YNL128W, strain TEP1, active compounds read low 0.986 | S. cerevisiae deletion strains, locus YNL153C, strain GIM3, active compounds read low 1.01 | S. cerevisiae deletion strains, locus YNL175C, strain NOP13, active compounds read low 0.995 and 1.02 | S. cerevisiae deletion strains, locus YNL183C, strain NPR1, active compounds read low 0.955 | S. cerevisiae deletion strains, locus YNL197C, strain WHI3, active compounds read low 0.986 and 1.02 | S. cerevisiae deletion strains, locus YNL209W, strain ssb2, active compounds read low 0.99 | S. cerevisiae deletion strains, locus YNL224C, strain SQS1, active compounds read low 0.992 and 0.996 | S. cerevisiae deletion strains, locus YNL233W, strain BNI4, active compounds read low 0.995 | S. cerevisiae deletion strains, locus YNL248C, strain rpa49, active compounds read low 1 | S. cerevisiae deletion strains, locus YNL250W, strain rad50, active compounds read low 0.986 | S. cerevisiae deletion strains, locus YNL271C, strain bni1, active compounds read low 0.993 | S. cerevisiae deletion strains, locus YNL298W, strain CLA4, active compounds read low 0.977 | S. cerevisiae deletion strains, locus YNL307C, strain MCK1, active compounds read low 0.982 | S. cerevisiae deletion strains, locus YNL322C, strain KRE1 (second series), active compounds read low 0.994 | S. cerevisiae deletion strains, locus YNL322C, strain KRE1, active compounds read low 0.995 and 0.991 and 1.02 | S. cerevisiae deletion strains, locus YNR049C, strain mso1, active compounds read low 0.975 | S. cerevisiae deletion strains, locus YNR052C, strain pop2, active compounds read low 0.967 | S. cerevisiae deletion strains, locus YOL006C, strain TOP1, active compounds read low 1.04 | S. cerevisiae deletion strains, locus YOL012C, strain htz1 0.915 | S. cerevisiae deletion strains, locus YOL147C, strain pex11, active compounds read low 0.992 | S. cerevisiae deletion strains, locus YOR001W, strain rrp6, active compounds read low 0.994 | S. cerevisiae deletion strains, locus YOR061W, strain CKA2, active compounds read low 0.996 | S. cerevisiae deletion strains, locus YOR069W, strain VPS5, active compounds read low 0.991 | S. cerevisiae deletion strains, locus YOR070C, strain gyp1, active compounds read low 0.981 | S. cerevisiae deletion strains, locus YOR080W, strain dia2, active compounds read low 0.983 | S. cerevisiae deletion strains, locus YOR083W, strain WHI5 (second series), active compounds read low 1.02 and 0.995 | S. cerevisiae deletion strains, locus YOR083W, strain WHI5, active compounds read low 1.01 | S. cerevisiae deletion strains, locus YOR106W, strain vam3, active compounds read low 1 | S. cerevisiae deletion strains, locus YOR136W, strain idh2, active compounds read low 0.995 | S. cerevisiae deletion strains, locus YOR144C, strain elg1, active compounds read low 0.992 | S. cerevisiae deletion strains, locus YOR184W, strain ser1, active compounds read low 0.988 | S. cerevisiae deletion strains, locus YOR231W, strain MKK1, active compounds read low 1 | S. cerevisiae deletion strains, locus YOR265W, strain rbl2, active compounds read low 0.982 | S. cerevisiae deletion strains, locus YOR270C, strain vph1, active compounds read low 0.973 | S. cerevisiae deletion strains, locus YOR290C, strain snf2, active compounds read low 0.963 | S. cerevisiae deletion strains, locus YOR316C, strain cot1, active compounds read low 0.98 | S. cerevisiae deletion strains, locus YPL051W, strain arl3, active compounds read low 0.996 | S. cerevisiae deletion strains, locus YPL055C, strain LGE1, active compounds read low 1.01 and 0.998 | S. cerevisiae deletion strains, locus YPL078C, strain atp4, active compounds read low 0.989 | S. cerevisiae deletion strains, locus YPL106C, strain sse1, active compounds read low 0.979 | S. cerevisiae deletion strains, locus YPL240C, strain hsp82, active compounds read low 0.98 | S. cerevisiae deletion strains, locus YPL241C, strain CIN2, active compounds read low 0.991 and 0.996 | S. cerevisiae deletion strains, locus YPL256C, strain CLN2, active compounds read low 0.99 | S. cerevisiae deletion strains, locus YPR119W, strain clb2, active compounds read low 0.981 | S. cerevisiae deletion strains, locus YPR141C, strain kar3, active compounds read low 0.993 | S. cerevisiae deletion strains, locus YPR163C, strain tif3, active compounds read low 0.984 | S. cerevisiae deletion strains, locus YPR167C, strain met16, active compounds read low 0.977 | S. cerevisiae deletion strains, strain wtn01, active compounds read low 0.985 | S. cerevisiae strains, strain wild type, active compounds read low 1
